Screens: PubChem BioAssay, National Center for Advancing Translational Sciences (NCATS)
Tau ThT inhib: qHTS for Inhibitors of Tau Fibril Formation, Thioflavin T Binding. AID 1460, 2008. Potency, µM (titrated, usually from 57.4 µM), for inactives: at the highest dose activity, negative = inhibition, hits mostly inhibitors. actives 2.1% (n = 270,000). Microtubule-associated protein tau (Homo sapiens), P10636. recombinant tau K18 P301L, heparin-induced fibrillization, ThT fluorescence; note: potency is the fitted concentration of half-maximal effect; nearly all actives have a fitted effect of over 55% in size
Target sequence (P10636 561-689 P618L limits assumed): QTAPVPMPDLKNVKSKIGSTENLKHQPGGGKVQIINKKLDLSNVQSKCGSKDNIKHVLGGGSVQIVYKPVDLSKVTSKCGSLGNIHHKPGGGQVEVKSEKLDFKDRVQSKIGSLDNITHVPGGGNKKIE
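Aggregation was driven by heparin (20 uM final) acting on recombinant tau […] bearing P301L in 100 mM sodium acetate pH 7; fibrils were detected with Thioflavin T.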
Coupling enz: qHTS Assay for Inhibitors of Fructose-1,6-bisphosphate Aldolase from Giardia Lamblia: Coupling assay counterscreen | activity change, negative = inhibition, % at 58.2 µM, hits read low | actives 0.67% (n = 290,000) | AID 2472, 2010 | coupling enzyme system counterscreen, AmpLite Red fluorescence; in the data active = activity change below about -30%
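Counterscreen lacking aldolase: glyceraldehyde-3-phosphate coupling-enzyme reagent preincubated 10 min at RT with compound (at 57.5 uM final), then substrate/coupling system with AmpLite Red added; fluorescence read at 525/598 nm after 20 min RT.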
Tau FP inhib: qHTS for Inhibitors of Tau Fibril Formation, Fluorescence Polarization | actives 0.39% (n = 280,000) | K18 P301L tau heparin fibrillization, Alexa594 FP, 6 h | Microtubule-associated protein tau (Homo sapiens), P10636 | Potency, µM (top dose mostly 57.7 µM), for inactives: at the highest dose activity, negative = inhibition, most hits filed as inhibitors | AID 1468, 2008; note: potency is the fitted concentration of half-maximal effect; nearly all actives have a fitted effect of over 55% in size
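Human tau K18 […] P301L fragment, 15 uM unlabeled plus 0.24 uM Alexa 594-labeled tau (final), with compound and 20 uM heparin in 100 mM sodium acetate pH 7; 6 hr at 37 C, then Alexa 594 FP read.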
Tau fluor counter: Counterscreen qHTS for Inhibitors of Tau Fibril Formation, Fluorescence Polarization. AID 1463, 2008. Potency, µM (series often up to 57.7 µM), for inactives: at the highest dose activity change, negative = decrease. tau K18 P301L Alexa594 fluorescence, heparin fibrillization. actives 0.93% (n = 280,000); note: potency is the fitted concentration of half-maximal effect; nearly all actives have a fitted effect of over 55% in size
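Human tau K18 P301L (15 uM unlabeled, 0.24 uM Alexa 594-labeled) in 100 mM sodium acetate pH 7 with 20 uM heparin, 6 hr at 37 C. ThT 30 uM added, 1 hr ambient; Alexa 594 FP and total fluorescence read at 555/632 nm.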
Sfp PPTase inh: qHTS Assay for Inhibitors of Bacillus subtilis Sfp phosphopantetheinyl transferase (PPTase) | 4'-phosphopantetheinyl transferase ffp (Bacillus subtilis), Q9F4F7 | Biochemical Sfp PPTase activity, qHTS | Potency, µM, for inactives: largest response in the series, negative = inhibition, actives largely listed as inhibitors | actives 3.5% (n = 310,000);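 note: the enzyme is Sfp with the accession as filed and its product quenches rhodamine fluorescence; potency is the fitted concentration of half-maximal effect; 0% = enzyme reaction without inhibitor and -100% = no enzyme wells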
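Compounds were incubated with enzyme (final 15 nM) for 15 min at room temperature before substrate addition started the reaction. Fluorescence at 525 nm excitation, 598 nm emission was recorded immediately and after 30 minutes.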
* hit, by the source's call; [ ] = another dose, or the depositor's remark. In the library only some 5.2% were active in any assay of this set; here they are far more common. Unless noted, calls come from the whole dose curve; as a rule, active = well fitted curve in the direction sought with a large enough effect; inconclusive = small, poorly fitted or top-dose-only effect, or another doubt; inactive = no such curve, though single readings can be large; an effect the other way counts as inactive or inconclusive. Unless noted, % is set by controls: 0 for no effect and ±100 for the full control effect.

How did N#Cc1c(Cl)nsc1NN do in these assays?
Tau ThT inhib: 7.9µM*; Coupling enz: 0; Tau FP inhib: inconclusive; Tau fluor counter: 2.5µM*[quencher]; Sfp PPTase inh: 40µM*

Results for Cc1ccc(S(=O)(=O)NCC23C=CC(O2)C2C(=O)N(c4ccccc4)C(=O)C23)cc1 (stereo not drawn) ?
Tau ThT inhib: inconclusive; Coupling enz: -2; Tau FP inhib: 3%; Tau fluor counter: -4%; Sfp PPTase inh: 28µM*

What do the screens show for `Cc1cc(C)nc(N/N=C/c2ccc(Cl)cc2)n1`?
Tau ThT inhib: -4%; Coupling enz: 3; Tau FP inhib: 5%; Tau fluor counter: 6%; Sfp PPTase inh: inconclusive

How did CSc1nc(N)c2ncn([C@@H]3O[C@H](COP(=O)(O)OP(=O)(O)O)[C@H](O)[C@H]3O)c2n1 do in these assays?
Tau ThT inhib: -7%; Tau FP inhib: -9%; Tau fluor counter: -11%

What do the screens show for `CN(C)CCN(C(=O)c1ccc(C(=O)c2ccccc2)cc1)c1nc2cc3c(cc2s1)OCO3`?
Sfp PPTase inh: 56µM*

Results for c1csc(-c2nn3c(Cn4nnc5ccccc54)nnc3s2)c1 ?
Tau ThT inhib: -7%; Coupling enz: -17; Tau FP inhib: 2%; Tau fluor counter: -4%; Sfp PPTase inh: 9%

Results for Cc1[nH]c2ccccc2c1SCCNC(=O)c1ccc(F)cc1 ?
Tau ThT inhib: -10%; Tau FP inhib: 19%; Tau fluor counter: inconclusive

Results for C#C[C@]1(O)CC[C@@H]2[C@H]3CCc4cc(OC)ccc4[C@@H]3CC[C@@]21C ?
Coupling enz: -1; Sfp PPTase inh: 12%

Results for COC(=O)CN1C(=S)N(c2ccc(OC)cc2)C(=O)/C1=C/c1ccc(OC)cc1 ?
Tau ThT inhib: 5%; Coupling enz: -1; Tau FP inhib: -7%; Tau fluor counter: 2%; Sfp PPTase inh: -2%

Results for CCOc1ccc(NC(=O)c2cc3cc(C)ccc3n2C)cc1 ?
Tau ThT inhib: inconclusive; Tau FP inhib: -10%; Tau fluor counter: -14%

What do the screens show for `O=[N+]([O-])c1ccc(-c2cnc(NO)nc2)cc1`?
Tau ThT inhib: inconclusive; Coupling enz: -3; Tau FP inhib: -3%; Tau fluor counter: -7%; Sfp PPTase inh: 56µM*

Results for CCN(c1ccccc1)S(=O)(=O)c1cc(C(=O)Nc2ccc(F)c(F)c2)ccc1F ?
Tau ThT inhib: 8%; Coupling enz: 1; Tau FP inhib: 14µM*; Tau fluor counter: inconclusive; Sfp PPTase inh: 17%

What do the screens show for `O=C(O)COc1ccccc1C(Nc1cccnc1)c1cc(Cl)c2cccnc2c1O` (stereo not drawn)?
Tau ThT inhib: 18µM*; Coupling enz: -27; Tau FP inhib: 32µM*; Tau fluor counter: -25%; Sfp PPTase inh: 22µM*

How did N=c1c2c(ncn1Cc1ccco1)Oc1c(ccc3ccccc13)C2c1ccccc1 (stereo not drawn) do in these assays?
Tau ThT inhib: -21%; Coupling enz: 0; Tau FP inhib: -2%; Tau fluor counter: -15%; Sfp PPTase inh: 50µM*

What do the screens show for `C/C(=N/Nc1cc(-c2ccccc2)nc(-c2ccccc2)n1)c1ccc(O)cc1`?
Tau ThT inhib: inconclusive; Coupling enz: -5; Tau FP inhib: inconclusive; Tau fluor counter: 7.1µM*[quencher]; Sfp PPTase inh: 6%

Results for O=C(C[n+]1cc(-c2ccc(Cl)c(Cl)c2)n2c1CCC2)N1c2ccccc2Sc2ccccc21 ?
Tau ThT inhib: inconclusive; Coupling enz: 1; Tau FP inhib: -14%; Tau fluor counter: inconclusive; Sfp PPTase inh: 45µM*

Results for Cc1ccc(NC(CNS(=O)(=O)c2ccc(Cl)cc2)c2ccccc2)cc1 (stereo not drawn) ?
Tau ThT inhib: 1%; Coupling enz: 1; Tau FP inhib: 7%; Tau fluor counter: 4.5µM*[quencher]; Sfp PPTase inh: 12%

How did COc1ccc(N2CSC3=C(C#N)C(c4cccc(OC)c4OC)CC(=O)N3C2)cc1 (stereo not drawn) do in these assays?
Tau ThT inhib: 18µM*; Coupling enz: -29; Tau FP inhib: inconclusive; Tau fluor counter: -25%; Sfp PPTase inh: 3.5µM*

What do the screens show for `CC(C)CC(=O)/C(=C\c1ccc(Cl)cc1Cl)n1cncn1`?
Tau ThT inhib: inconclusive; Coupling enz: 0; Tau FP inhib: 1%; Tau fluor counter: 7%; Sfp PPTase inh: 32µM*

What do the screens show for `COc1cc(/C=N/Nc2nc3ccccc3s2)cc([N+](=O)[O-])c1O`?
Tau ThT inhib: 1.8µM*; Coupling enz: -1; Tau FP inhib: -10%; Tau fluor counter: 14µM*[quencher]; Sfp PPTase inh: inconclusive

How did CC(C)NC(=S)N/N=C/c1sc(N2CCCCC2)nc1-c1cccs1 do in these assays?
Tau ThT inhib: -13%; Coupling enz: -3; Tau FP inhib: inconclusive; Tau fluor counter: inconclusive; Sfp PPTase inh: -9%

What do the screens show for `COc1ccccc1NC(=O)Cn1c(=O)n(CCc2ccccc2)c(=O)c2c3c(sc21)CN(C(C)=O)CC3`?
Tau ThT inhib: -5%; Tau FP inhib: 2%; Tau fluor counter: -21%

How did Cn1cccc1/C=C1\SC(=S)N(NC(=O)c2ccccc2)C1=O do in these assays?
Tau ThT inhib: 11µM*; Coupling enz: 1; Tau FP inhib: 1%; Tau fluor counter: inconclusive; Sfp PPTase inh: -22%

What do the screens show for `COc1ccccc1NCC(=O)N/N=C/C=C/c1ccccc1`?
Tau ThT inhib: 14µM*; Coupling enz: -5; Tau FP inhib: 4%; Tau fluor counter: inconclusive; Sfp PPTase inh: -19%

How did CCCC(c1nnnn1Cc1cccs1)N1CCN(C)CC1 (stereo not drawn) do in these assays?
Tau ThT inhib: 2%; Coupling enz: 4; Tau FP inhib: -9%; Tau fluor counter: -2%; Sfp PPTase inh: -10%

What do the screens show for `CCn1c(SCC(=O)Nc2sc3c(c2C#N)CCCC3)nnc1-c1ccco1`?
Tau ThT inhib: -10%; Coupling enz: -40*; Tau FP inhib: -4%; Tau fluor counter: -1%; Sfp PPTase inh: -28%

Results for N#Cc1ccsc1NC(=O)c1cnccn1 ?
Tau ThT inhib: -17%; Coupling enz: 4; Tau FP inhib: -1%; Tau fluor counter: -5%; Sfp PPTase inh: 50µM*

Results for Cc1ccc(-c2nn(-c3cccc(F)c3)cc2CN(Cc2nccn2C)C(C)C)o1 ?
Tau ThT inhib: -13%; Coupling enz: 2; Tau FP inhib: -4%; Tau fluor counter: -5%; Sfp PPTase inh: 40µM*

What do the screens show for `Cn1cc(O)nc1NC(=O)Nc1cccc(Cl)c1`?
Sfp PPTase inh: 3%
